Measurements as given in PubChem BioAssay AID624126 (The Scripps Research Institute Molecular Screening Center, 2012).
About 1,400 (0.39%) of roughly 360,000 compounds were called active. What follows is part of a selection rich in actives, with near analogues and random picks from the rest. Unmarked numbers belong to inactive results.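 Rule for the calls: active = activation above its plate's cutoff, the mean activation of sample wells plus 3 SD; inactive = the rest.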

What follows are compounds tested against Muscarinic acetylcholine receptor M4 (Homo sapiens) (UniProt P08173) (assay: human M4 muscarinic receptor positive allosteric modulators, primary screen, CHO-K1 cells, Fluo-8 calcium fluorescence (AID 624126)). Details: CHO-K1 hM4/Gqi5, Fluo-8 calcium fluorescence, ACh EC20; at 3 µM; active compounds read high; 0% = ACh EC20, 100% = maximal ACh.
Sequence of Muscarinic acetylcholine receptor M4 (Homo sapiens) (P08173 whole entry, looked up): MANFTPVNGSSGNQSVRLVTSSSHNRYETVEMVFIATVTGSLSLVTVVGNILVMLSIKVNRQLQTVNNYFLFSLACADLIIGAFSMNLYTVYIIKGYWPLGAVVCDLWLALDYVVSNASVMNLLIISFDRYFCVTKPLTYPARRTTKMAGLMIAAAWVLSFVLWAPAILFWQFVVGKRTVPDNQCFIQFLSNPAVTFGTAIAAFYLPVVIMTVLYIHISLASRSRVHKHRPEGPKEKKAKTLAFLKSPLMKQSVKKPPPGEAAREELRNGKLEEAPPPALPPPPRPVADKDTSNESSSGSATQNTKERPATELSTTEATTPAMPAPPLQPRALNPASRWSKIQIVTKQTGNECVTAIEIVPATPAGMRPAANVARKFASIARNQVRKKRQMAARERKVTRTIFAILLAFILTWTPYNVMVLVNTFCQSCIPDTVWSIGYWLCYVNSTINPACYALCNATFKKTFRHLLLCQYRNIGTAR

Row | SMILES | activation
1 | COc1ccc(NC(=O)CCCC2CCCCC2)c(OC)c1 | 21.1% (active)
2 | CCN1CN(Cc2ccccc2)CNC1=S | 10.7%
3 | COc1cccc(NC(=O)C2CCCN(c3ncnc4c3nc3n4CCCCC3)C2)c1 (centres undefined) | -6.71%
4 | Cc1cccc(C(C)C)c1NC(=O)COC(=O)C1CC(=O)N(Cc2ccccc2)C1 (centres undefined) | 1.78%
5 | CCOc1ccc2[nH]c(=O)c(C(c3nnnn3CCOC)N3CCOCC3)cc2c1 (centres undefined) | 33.2% (active)
6 | COc1cccc(C2=CC(=O)C[C@H](c3ccc(F)cc3)C2)c1OC | 2.96%
7 | CCc1ccc(NC(=O)C(C)OC(=O)/C=C/c2cccc([N+](=O)[O-])c2)cc1 (centres undefined) | 30.3% (active)
8 | CC(NC(=O)COc1ccccc1)C(=O)NC1=NCCS1 (centres undefined) | 8.32%
9 | CCCCCCn1cc(C(=O)O)c(=O)c2cc(F)c(N3CCCCC3)cc21 | -1.05%
10 | Cc1ccccc1NC(=O)CCOc1ccccc1 | 15.2% (active)
11 | CC(=O)c1c(C)[nH]c(C(=O)N2CCN(S(=O)(=O)c3ccc(F)c(F)c3)CC2)c1C | 1.38%
12 | Cc1c(C=O)c2ccccc2n1CC(=O)O | 4.05%
13 | CN(CC(=O)NCCc1ccc(F)cc1)CC(=O)Nc1ccc(F)c(F)c1F | 21.1% (active)
14 | COc1ccc(CCNC(=O)COC(=O)c2ncc(Cl)c(Cl)c2Cl)cc1OC | 0.15%
15 | Cc1nc2sc(C(c3ccco3)N3CCC4(CC3)OCCO4)c(O)n2n1 (centres undefined) | 5.78%
16 | CC(=O)c1ccc(S(=O)(=O)NCCC(=O)N2CCN(c3ccccn3)CC2)cc1 | 2.49%
17 | Cc1cc(NC(=O)C(C)SCC(=O)Nc2cccc(S(=O)(=O)N3CCCCCC3)c2)no1 (centres undefined) | -6.44%
18 | Cc1cc(C)c(S(=O)(=O)Nc2c(C)n(C)n(-c3ccccc3)c2=O)cc1[N+](=O)[O-] | -0.44%
19 | COc1ccccc1N1CCN(Cc2ccc(OC)c3ccccc23)CC1 | -3.43%
20 | CC(C)n1ncc2c(C(=O)N3CCN(Cc4cccs4)CC3)cc(C3CC3)nc21 | 3.71%
21 | Cc1cccc(N(C)C(=O)c2cc(S(=O)(=O)N3CCCCC3)c[nH]2)c1 | -3.91%
22 | S=C(NCc1ccc(Cl)cc1)NC12CC3CC(CC(C3)C1)C2 | -13.6%
23 | COc1ccc(C(=O)CN2C(=O)NC3(CCc4ccccc43)C2=O)c(OC)c1 (centres undefined) | 22.9% (active)

Row | SMILES | activation
24 | CCc1cccc(NC(=O)COC(=O)c2cc(=O)c3ccccc3o2)c1 | 10.9%
25 | Cc1noc(C)c1NC(=O)N(C)C[C@@H]1Oc2cc(Br)ccc2S(=O)(=O)N([C@@H](C)CO)C[C@H]1C | 3.07%
26 | Cc1sc2ncnc(N3CCC(C(=O)Nc4ccc(F)cc4Cl)CC3)c2c1C | 45% (active)
27 | COc1ccc(C(C(=O)NCC2CCCO2)N(C(=O)Cn2nnc3ccccc32)c2ccc(NC(C)=O)cc2)cc1OC (centres undefined) | 6.34%
28 | COc1ccccc1Nc1ncc(C(C)=O)c(C)n1 | 2.09%
29 | CCOc1ncccc1C(=O)Nc1ccc2c(c1)OCCO2 | -0.95%
30 | Cc1cccc(-n2c(SCC(N)=O)nc3c(c2=O)C2(CCCCC2)Cc2ccccc2-3)c1 | -5.47%
31 | O=C(NCc1ccncc1)NC12CC3CC(CC(C3)C1)C2 | 21.2% (active)
32 | Cc1nc(N)sc1-c1ccccc1 | 16.2% (active)
33 | Cc1ccc(C(=O)NCC(=O)NCc2cc(=O)n(C)c(=O)n2C)cc1 | -0.97%
34 | c1ccc2c(c1)OCC(c1nn3cnnc3s1)O2 (centres undefined) | 13.1%
35 | CCOC(=O)C1=C(c2ccccc2)O/C(=C(/C(=O)OC)C(F)(F)F)S1 | -8.8%
36 | C=CCC1(CC=C)CCCN1C(=O)CC1C(=O)NCCN1Cc1ccccc1OC (centres undefined) | 9.2%
37 | O=C1CCCCC1Sc1ccc(Cl)cc1[N+](=O)[O-] (centres undefined) | -0.97%
38 | CCCCN1C(=O)c2ccc(C(=O)Nc3ccc(S(=O)(=O)N(C)C)cc3)cc2C1=O | -10.2%
39 | Cn1c2ccccc2c(=O)c2c(=O)n(Cc3ccco3)c(COc3ccccc3)nc21 | 21.8% (active)
40 | O=C1CN(C(=O)COC(=O)C2CC(=O)N(Cc3ccco3)C2)c2ccccc2N1 (centres undefined) | 13.2%
41 | Cc1c(Cl)cccc1NC(=O)CCC(=O)N/N=C/c1ccco1 | 4.77%
42 | CCN(CC)S(=O)(=O)c1ccc(NC(=O)c2cccnc2Cl)c(NC(=O)c2cccnc2Cl)c1 | 2.53%
43 | C/C(CC(=O)Nc1ccc(C)cc1C)=N\NC(=O)C(C)C | 2.54%
44 | Cc1ccccc1C(=O)NNC(=O)CN1C(=O)c2ccccc2C1=O | 9.49%
45 | Cc1ccc2nc(-c3ccncc3)cc(C(=O)Nc3ccncc3)c2c1 | 20.7% (active)
46 | Cc1ccc(N(C(=O)c2ccc(CN3CCOCC3)o2)C(C(=O)NCCC(C)C)c2cccs2)c(C)c1 (centres undefined) | 9.68%

Row | SMILES | activation
47 | O=C(Nc1ccccc1Cl)c1ccccc1S(=O)(=O)c1ccccc1[N+](=O)[O-] | 24.3% (active)
48 | Cc1ccc(C(C(=O)NCc2ccco2)N(CC2CCCO2)C(=O)Cn2nnc3ccccc32)cc1 (centres undefined) | 4.26%
49 | Cc1cc(C)nc(NC(=O)c2cccc([N+](=O)[O-])c2)c1 | 31.6% (active)
50 | COc1cc(CCC(=O)OCC(=O)Nc2cccc(S(N)(=O)=O)c2)cc(OC)c1OC | 1.58%
51 | Cc1c(C(=O)NNC(=O)c2ccncc2)oc2ccccc12 | 5.49%
52 | O=C(Nc1ccc(N2C(=O)c3cccc4cccc(c34)C2=O)cc1)c1ccc(N2CCCCC2)c([N+](=O)[O-])c1 | 4.02%
53 | CCOC(=O)c1sc(NC(=O)C2CSC3(C)CCC(=O)N23)nc1C (centres undefined) | 2.06%
54 | Cc1ccc(S(=O)(=O)N2CCCCC2)cc1C(=O)N1CCN(CCO)CC1 | 7.4%
55 | Cn1c(SCC(=O)c2ccc(F)cc2)nnc1-c1ccccn1 | -3.85%
56 | COc1ccc(-c2c(NC(=O)c3ccco3)oc3ccc(Cl)cc3c2=O)cc1 | 11.2%
57 | O=C(Nc1ccccc1-c1ccccc1)c1ccccc1[N+](=O)[O-] | -0.05%
58 | COc1ccc(CSc2nnnn2-c2ccc(O)cc2)cc1F | -3.48%
59 | Cc1ccc(NC(=O)C2CC2)cc1S(=O)(=O)N1CCOCC1 | 0.09%
60 | CCOC(=O)[C@]12CCCC=C1N(Cc1ccc3c(c1)OCO3)C(=O)[C@H](CC(=O)NCc1cccs1)C2 | 23.3% (active)
61 | O=C(NCc1ccc2c(c1)OCO2)c1c(-c2ccsc2)sc2ccccc12 | -3.52%
62 | CSc1ncccc1C(=O)Nc1cccc(S(=O)(=O)N2CCOCC2)c1 | 7.64%
63 | CCC(C)N(C(=O)CSc1ncnc2c1cnn2-c1ccccc1)C1CCS(=O)(=O)C1 (centres undefined) | -4.86%
64 | O=C(Cn1c(=O)n(Cc2ccco2)c(=O)c2ccccc21)NCC1CCCO1 (centres undefined) | 5.16%
65 | Cc1nc2sc(C(c3ccco3)N3CCOCC3)c(O)n2n1 (centres undefined) | 31.4% (active)
66 | CN(CC(=O)NCCc1ccc(S(N)(=O)=O)cc1)CC(=O)Nc1ccc(F)c(F)c1F | 0.07%
67 | CCc1ccccc1OCC(=O)Nc1ccc2c(c1)OCCO2 | -2.66%
68 | O=c1c2ccccc2nc2n1C1(CCCCC1)Cc1ccccc1-2 | 21.2% (active)
69 | CN(c1ccc2nc3ccccc3c(=O)n2n1)C1CCCCC1 | 11.4%

Row | SMILES | activation
70 | CCC/C(C)=N\Nc1nc2c(c(=O)n(C)c(=O)n2C)n1C | -1.33%
71 | COC(=O)c1ccccc1NC(=O)Cn1nc(C(F)(F)F)c2c1CCC2 | -1.81%
72 | Cc1sc2ncnc(N3CCC(C(=O)NNC(=O)c4ccc(F)cc4)CC3)c2c1C | -3.74%
73 | COC(=O)c1ccc(CNC(=O)C2CCC(=O)N(Cc3cccc(F)c3)C2)cc1 (centres undefined) | 2.75%
74 | O=C(CN1C(=O)S/C(=C\c2ccccc2F)C1=O)NCCCn1ccnc1 | 17.2% (active)
75 | CCOC(=O)c1ccc(S(=O)(=O)N(CCO)Cc2cc3cc(OC)c(OC)cc3[nH]c2=O)cc1 | -7.09%
76 | O=C(Nc1ccc(C2CC2(Cl)Cl)cc1)c1cccc([N+](=O)[O-])c1 (centres undefined) | -15.5%
77 | COCCn1c(SCC(=O)Nc2ccccc2F)nc2c(c1=O)SCC2 | 1.76%
78 | CC[C@]1(O)CC2CN(CCc3c([nH]c4ccccc34)[C@@](C(=O)OC)(c3cc4c(cc3OC)N(C=O)[C@H]3[C@@](O)(C(=O)OC)[C@H](OC(C)=O)[C@]5(CC)C=CCN6CC[C@]43[C@@H]65)C2)C1 (some centres undefined) | -0.6%
79 | CC(C)N=C1CCCC1C(=S)SSC(=S)C1CCCC1=NC(C)C (centres undefined) | 7.38%
80 | CCCCNC(=O)c1cn(CC)c2cc(N3CCN(C(=O)c4ccco4)CC3)c(F)cc2c1=O | 18% (active)
81 | O=C(OCC(=O)N(CCc1ccccc1)Cc1ccccc1)c1ccccc1[N+](=O)[O-] | -11%
82 | COC(=O)c1c(NC(=O)COC(=O)[C@@H](NS(=O)(=O)c2ccccc2)C(C)C)sc2c1CCC2 | -4.52%
83 | Cn1c(-c2ccc(C(=O)c3ccccc3)s2)nc2ccccc21 | 0.98%
84 | CCCC[C@@H]1CN=C(N)N1CCc1cc(C(F)(F)F)cc(C(F)(F)F)c1 | -12.2%
85 | O=C(c1[nH]ncc1-c1ccc(Cl)cc1)C1CO1 (centres undefined) | -6.34%
86 | Cc1cc(Br)cn2c(Cc3ccsc3)c(-c3ccc(C#N)cc3)nc12 | -5.22%
87 | Cc1cc2c(cc1C)[n+](C)cn2CC(O)COCC1CC=CCC1 (centres undefined) | 4.04%
88 | O=C1c2cccc3cc(Br)cc(c23)C(=O)N1Nc1ccccc1 | 21.6% (active)
89 | O=C1OCC2=C1C(c1ccccc1)CC(=O)N2c1cccc(F)c1 (centres undefined) | 11.7%
